In PubChem BioAssay (NCI):
This is part of a sample that, as a whole, favours compounds with a hit. Of some 83,000 tested, about 20% had one in any assay.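 Single-dose data. Exposure time 48 hours. Values below 10 considered active.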 Values without a mark were called inactive. Calls of active or inactive are those of the source.

Columns and labels:
Assay in all cases: NCI-60 one-dose screen, 48 h (100 = growth as untreated, 0 = no growth, -100 = all killed)
Conditions in all cases: 10 µM unless noted
[1] = test system: DU-145 prostate
[2] = test system: K-562 leukemia
[3] = test system: MALME-3M melanoma
[4] = test system: MDA-MB-231 breast
[5] = test system: RXF 393 renal
[6] = test system: SF-268 CNS
[7] = test system: SF-295 CNS
[8] = test system: SF-539 CNS
[9] = test system: UACC-257 melanoma
[10] = test system: M14 melanoma
[11] = test system: HCT-15 colon
[12] = test system: HT29 colon
[13] = test system: SNB-75 CNS
[14] = test system: SNB-19 CNS
[15] = test system: PC-3 prostate
[16] = test system: SK-MEL-5 melanoma
[17] = test system: UACC-62 melanoma
[18] = test system: LOX IMVI melanoma
[19] = test system: SK-MEL-28 melanoma
[20] = test system: U251 CNS

| Compound | growth [1] | growth [2] | growth [3] | growth [4] | growth [5] | growth [6] | growth [7] | growth [8] | growth [9] | growth [10] | growth [11] [%] | growth [12] | growth [13] | growth [14] [%] | growth [15] | growth [16] | growth [17] | growth [18] | growth [19] | growth [20] |
| --- | --- | --- | --- | --- | --- | --- | --- | --- | --- | --- | --- | --- | --- | --- | --- | --- | --- | --- | --- | --- |
| CCOC(=O)c1cc2c(n(C)c1=O)-c1cnn(-c3ccc(OC)cc3)c1CC2 | 117% | 104% | 95.1% | 97.9% | 102% | 99.8% | 91.7% | 90.1% | 93.6% | 106% | 89 | 95.6% | 90.5% | 96.6 | 98.5% | 98% | 91.1% | 93.9% | 96.6% | – |
| Cn1c2c(cc(S(=O)(=O)c3ccccc3)c1=O)CCc1c-2cnn1-c1cccc(Cl)c1 | 135% | 73.3% | 87.4% | 98.3% | 93.4% | 106% | 80.3% | 83.1% | 79.7% | 98% | 96.7 | 91.3% | 76.4% | 97 | 83.1% | 83.3% | 84.6% | 93.4% | 94.7% | – |
| COc1cc(-c2ccc3cc(OC)c(OC)c(OC)c3c2)cc(OC)c1OC | 95.9% | 24.9% | 68.1% | 65.4% | 71.4% | 77.4% | 43.8% | 79.3% | 75.3% | 51.4% | 42.8 | 32.6% | 49.1% | – | 49.5% | – | 68.1% | 62.8% | 61% | 69% |
| O=C(Nc1ccc(Cl)c(Cl)c1)OCn1ncc2ccc([N+](=O)[O-])cc21 | 108% | 88% | 78.5% | 75.7% | 83.2% | 82.3% | 88.4% | 78.1% | 90.2% | 94.7% | 84.9 | 103% | 67.8% | 92.9 | 70.9% | 95.7% | 73.6% | 78.8% | 108% | – |
| Cc1ccc(C2SCC(=O)N2NC(=O)c2[nH]c3ccc(F)cc3c2-c2ccccc2)cc1 (stereo not drawn) | 106% | 75.8% | 91.6% | 86.4% | 78.7% | 93.4% | 92.4% | 97.6% | 86.9% | 109% | 89.8 | 74.4% | 71.4% | – | 59.9% | 89.6% | 78.1% | 91.2% | 97.5% | 81% |
| COc1ccc(-n2ncc3c4nc(OC)c(S(=O)(=O)c5ccccc5)cc4ccc32)cc1 | 73% | 119% | 56.9% | 75.6% | 35.1% | 50.9% | 84% | 30.7% | 76.9% | 85% | 77.6 | 70.3% | 6.98% (active) | 64.9 | 79.4% | 90.4% | 59.9% | 86.1% | 71.6% | – |
| CCCCCCCCCCCCCCn1c2ccccc2c2c3c(c4c5cc(OC)ccc5oc4c21)C(=O)NC3=O | 111% | 111% | 115% | 111% | 122% | 99.8% | 104% | 97% | 102% | 101% | 94.9 | 103% | 81.4% | – | 107% | 102% | 101% | 103% | 107% | 99.8% |
| Nc1nc(N)c(N=Nc2c(Br)cc(S(N)(=O)=O)cc2Br)c(N)n1 | 109% | 51.1% | 111% | 105% | 107% | 100% | 94.9% | 112% | 98.7% | 87.8% | 114 | 115% | 90.6% | 97.5 | 95.1% | 98.2% | 91.8% | 110% | 99.5% | – |
| COc1ccc(OC2=CC(=O)c3ccc(C)nc3C2=O)cc1 | 102% | 43.5% | 128% | 90.1% | 88.9% | 79.2% | 96.8% | 89.6% | 93.8% | 87.3% | 76.1 | 102% | 53.4% | – | 85.2% | 83.5% | 83.6% | 75.6% | 93.5% | 96.4% |
| CCC(C)Oc1cc(/C=N/NC(=O)c2cnn3c2NC(c2ccccc2)C3)ccc1OC (stereo not drawn) | 45.6% | 15.8% | 58.4% | 39.4% | 21% | 44.7% | 18.7% | 9.65% (active) | 55.5% | 34% | 23.9 | 15% | -12.2% (active) | – | 25.3% | 21.2% | 36% | 26.1% | 59.1% | 34.8% |
| Cc1nc2cc(Nc3nc(Nc4ccc(F)cc4)nc(-c4cccs4)n3)ccc2n1Cc1ccccc1 | 75.2% | 43.1% | 77.6% | 69.1% | 25.9% | 63.7% | 51.9% | 59.9% | 57.5% | 53.1% | 30.3 | 20.5% | 52.2% | 66.7 | 29.4% | 76.5% | 61.5% | 64.8% | 74.3% | – |
| O=C(N/N=C(\CS(=O)(=O)c1ccccc1)c1cc2cc(Br)ccc2oc1=O)c1ccccc1 | 105% | 112% | 111% | 94.2% | 126% | 98% | 98.6% | 101% | 107% | 106% | 99.8 | 103% | 89.8% | – | 95.5% | 103% | 95.2% | 99.1% | 99.3% | 97.7% |
| CCOC(=O)c1cn2c3c(cc(F)cc3c1=O)C(CC)c1ccccc1C2 (stereo not drawn) | 104% | 78.1% | 90.8% | 104% | 118% | 96.8% | 91.5% | 97.5% | 96.3% | 114% | 57.8 | 95.9% | 92.3% | – | 81.6% | 63.7% | 105% | 84.9% | 98.9% | 83.8% |
| CCN(C(=O)c1ccc2c3c(cccc13)C=C2)c1ccccc1 | 113% | 82.7% | 90.1% | 103% | 102% | 107% | 93.6% | 97.4% | 97% | 94.5% | 88.7 | 88.8% | 88.9% | 93.7 | 83.7% | 93.9% | 80.3% | 108% | 108% | – |
| O=C1CCC(N2Cc3c(C#CCCCNC(=O)c4cc5c(o4)C(=O)c4ccccc4C5=O)cccc3C2=O)C(=O)N1 (stereo not drawn) | -98.1% (active) | 16.2% | -97.6% (active) | -2.23% (active) | -15.4% (active) | -10.1% (active) | -87% (active) | -94.2% (active) | -79% (active) | -87.8% (active) | 76 | -15.4% (active) | -98.7% (active) | – | 4.79% (active) | -99.2% (active) | -84.4% (active) | -88.3% (active) | -22.9% (active) | -27.7% (active) |
| c1ccc(-c2n(Cc3ccc4ccccc4n3)c3ccccc3[n+]2Cc2ccc3ccccc3n2)cc1 | 17.5% | 2.99% (active) | -24.6% (active) | -13.1% (active) | -4.06% (active) | 5.9% (active) | -9.19% (active) | 7.88% (active) | -2.75% (active) | -14.9% (active) | 47.9 | 0.506% (active) | -21.5% (active) | – | 5.27% (active) | -95.9% (active) | -45% (active) | -75.8% (active) | -4.75% (active) | 12.1% |
